Calls of active or inactive are those of the source. Unless noted, how the calls were made is not given here.
Key:
[1] = compound effects on lung adenocarcinoma cell viability – A549, calcein-AM fluorescence, 48 h, basal, profiling panel (AID 1162); conditions: higher = more signal; further: test concentration not given here
[2] = compound effects on differentiated 3T3-L1 adipocyte viability – cell-based, 3T3-L1 adipocytes, calcein-AM fluorescence, 48 h, basal, profiling panel (AID 1163); conditions: 3T3-L1 adipocytes viability, higher = more signal; further: test concentration not given here
[3] = compound effects on hepatocellular carcinoma cell viability – HepG2, calcein-AM fluorescence, 48 h, basal, profiling panel (AID 1164); conditions: higher = more signal; further: test concentration not given here
[4] = compound effects on multiple myeloma cell viability – MM1S, calcein-AM fluorescence, 48 h, basal, profiling panel (AID 1165); conditions: higher = more signal; further: test concentration not given here
[5] = calcein-AM signal in unstimulated myeloma cells – cell-based, calcein-AM fluorescence, 48 h, PK04 Diversity Set, profiling panel (AID 1166); conditions: RPMI8226 myeloma viability, higher = more signal;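 further: cells grown under basal conditions without added stimulus; test concentration not given here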
[6] = JC-1 mitochondrial signal, unstimulated HepG2 cells – cell-based, JC-1 fluorescence, 24 h, 100 nL compound, profiling panel (AID 1167); conditions: HepG2 mitochondrial potential, higher = more signal; further: test concentration not given here
[7] = JC-1 mitochondrial signal, unstimulated adipocytes – cell-based, JC-1 fluorescence, 3T3-L1 adipocytes, 24 h, 100 nL compound, profiling panel (AID 1168); conditions: JC-1 mitochondrial fluorescence, higher = more signal, called active from +8 up or from −8 down; further: test concentration not given here
[8] = JC-1 mitochondrial signal, unstimulated myeloma cells – cell-based, JC-1 fluorescence, RPMI8226, 24 h, 100 nL compound, profiling panel (AID 1169); conditions: JC-1 mitochondrial potential fluorescence, higher = more signal; further: test concentration not given here
[9] = JC-1 mitochondrial signal, unstimulated MM1S myeloma – cell-based, JC-1 fluorescence, 24 h, 100 nL compound, profiling panel (AID 1170); conditions: MM1S mitochondrial potential, higher = more signal; further: test concentration not given here
[10] = resazurin metabolic signal in A549 cells – cell-based, resazurin fluorescence, 24 h, PK04 Diversity Set, profiling panel (AID 1171); conditions: A549 viability, higher = more signal, called active from +8 up or from −8 down; further: test concentration not given here
[11] = resazurin metabolic signal in HepG2 cells – cell-based, resazurin fluorescence, 24 h, PK04 Diversity Set, profiling panel (AID 1172); conditions: HepG2 viability, higher = more signal; further: test concentration not given here
[12] = budding yeast growth changes without added modifier – OD600, strain BY4716, 24 h, basal condition, primary screen (AID 1173); conditions: S. cerevisiae BY4716 growth, OD600, 24 h; higher = more signal, called active from +8 up or from −8 down
[13] = viability profiling in MM1S myeloma cells – cell-based, resazurin fluorescence, basal, 24 h, PK04 Diversity Set, profiling panel (AID 1174); conditions: higher = more signal, called active from +8 up or from −8 down; further: test concentration not given here
[14] = target: Dihydroorotate dehydrogenase (quinone), mitochondrial (Plasmodium falciparum (isolate 3D7)) (UniProt Q08210); experiment: inhibition of P. falciparum DHODH – biochemical, C-terminal His tag, absorbance 600 nm, primary screen (AID 1175); conditions: PfDHODH enzyme, DCIP absorbance 600 nm; higher = more signal, called active from +8 up or from −8 down;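 further: recombinant parasite enzyme with a five histidine tag at its C terminus; test concentration not given here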
Dihydroorotate dehydrogenase (quinone), mitochondrial (Plasmodium falciparum (isolate 3D7)), sequence (Q08210 whole entry, looked up): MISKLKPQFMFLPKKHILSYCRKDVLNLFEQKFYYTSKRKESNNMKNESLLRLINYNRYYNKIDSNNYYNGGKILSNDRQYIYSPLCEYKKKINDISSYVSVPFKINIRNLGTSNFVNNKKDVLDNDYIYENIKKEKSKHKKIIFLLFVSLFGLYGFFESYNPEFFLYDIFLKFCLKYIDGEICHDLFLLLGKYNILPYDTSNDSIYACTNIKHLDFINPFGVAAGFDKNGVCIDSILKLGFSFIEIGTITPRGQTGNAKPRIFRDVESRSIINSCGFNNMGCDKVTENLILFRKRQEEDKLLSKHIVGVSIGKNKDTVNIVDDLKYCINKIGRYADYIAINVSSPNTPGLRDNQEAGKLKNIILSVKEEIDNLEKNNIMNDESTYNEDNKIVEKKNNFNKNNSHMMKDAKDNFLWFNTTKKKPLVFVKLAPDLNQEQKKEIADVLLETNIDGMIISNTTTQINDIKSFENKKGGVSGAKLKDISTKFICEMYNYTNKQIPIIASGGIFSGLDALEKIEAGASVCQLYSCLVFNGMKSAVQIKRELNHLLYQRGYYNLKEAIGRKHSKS

[15] = inhibition of PAO1 biofilm formation – strain PAO1, LB-PBS medium, absorbance 600 nm, primary screen (AID 1176); further: test concentration not given here; conditions: P. aeruginosa PAO1 growth/biofilm, A600, 12 h; higher = more signal
[16] = growth modulation of vineyard yeast isolate – strain RM11-1a, OD600, basal, 24 h, primary screen (AID 1177);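 further: cultures grown under basal conditions with no added stressor; test concentration not given here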; conditions: S. cerevisiae RM11-1a growth, OD600, 24 h; higher = more signal, called active from +8 up or from −8 down
[17] = growth of efflux-deficient E. coli DRC39 – strain DRC39, OD650, 24 h, E. coli filamentation inducers, primary screen (AID 1178);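 further: growth measured as culture turbidity by optical density at 650 nm; test concentration not given here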; conditions: E. coli DRC39 acrAB, higher = more signal, called active from +8 up or from −8 down
[18] = growth of efflux-deficient E. coli DRC39 – strain DRC39, OD650, 48 h, E. coli filamentation inducers, primary screen (AID 1179);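 further: screen aims at cell division blockers that make cells filament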; conditions: E. coli DRC39 delta-acrAB growth, higher = more signal, called active from +8 up or from −8 down
[19] = viability profiling in RPMI8226 myeloma cells – cell-based, resazurin fluorescence, basal, 24 h, PK04 Diversity Set, profiling panel (AID 1180); conditions: higher = more signal;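 further: RPMI8826 multiple myeloma cell line at 5000 cells per well; test concentration not given here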
[20] = target: E3 ubiquitin-protein ligase XIAP (Homo sapiens) (UniProt P98170); experiment: small molecules binding XIAP protein – biophysical, small-molecule microarray, fluorescence 635 nm, primary screen (AID 1181); conditions: higher = more signal;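 further: score merges 667 nm emission and signal to noise over triplicate slides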
E3 ubiquitin-protein ligase XIAP (Homo sapiens), sequence (P98170 whole entry, looked up): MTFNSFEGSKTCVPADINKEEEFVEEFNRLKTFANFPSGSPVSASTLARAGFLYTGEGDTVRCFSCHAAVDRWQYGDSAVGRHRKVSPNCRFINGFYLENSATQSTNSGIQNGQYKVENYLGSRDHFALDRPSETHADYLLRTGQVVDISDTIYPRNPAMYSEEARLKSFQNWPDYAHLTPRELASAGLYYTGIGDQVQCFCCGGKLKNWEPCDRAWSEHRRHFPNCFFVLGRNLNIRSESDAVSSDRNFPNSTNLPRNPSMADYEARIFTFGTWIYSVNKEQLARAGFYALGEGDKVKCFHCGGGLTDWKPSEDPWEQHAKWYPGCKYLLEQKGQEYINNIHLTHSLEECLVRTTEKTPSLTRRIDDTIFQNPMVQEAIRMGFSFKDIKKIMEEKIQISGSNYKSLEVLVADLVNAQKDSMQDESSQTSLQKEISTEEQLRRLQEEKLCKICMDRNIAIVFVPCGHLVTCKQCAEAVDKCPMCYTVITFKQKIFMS

| SMILES | z-score [1] | z-score [2] | z-score [3] | z-score [4] | z-score [5] | z-score [6] | z-score [7] | z-score [8] | z-score [9] | z-score [10] | z-score [11] | z-score [12] | z-score [13] | composite z-score [14] | z-score [15] | z-score [16] | z-score [17] | z-score [18] | z-score [19] | composite z-score [20] |
| --- | --- | --- | --- | --- | --- | --- | --- | --- | --- | --- | --- | --- | --- | --- | --- | --- | --- | --- | --- | --- |
| Cc1c(NC(=O)/C(C#N)=C/C=C/c2ccc(N(C)C)cc2)c(=O)n(-c2ccccc2)n1C | 0.284 | 0.257 | 0.175 | 0.232 | 0.285 | -0.545 | 2.26 (inactive) | -0.665 | 1.64 | 0.765 (inactive) | 0.29 | -0.312 (inactive) | 0.514 (inactive) | -0.186 (inactive) | -0.103 (inactive) | -0.246 (inactive) | 1.78 (inactive) | -0.202 (inactive) | 1.08 | 0.0899 |
| C=C(C(=O)CC[C@H](OC(=O)c1cccnc1)c1cccc(OCCO)c1)C(C)C | 0.647 | 0.47 | -0.419 | -2.44 | -1.46 | -1.03 | 0.584 (inactive) | -0.0636 | -0.326 | 0.371 (inactive) | 0.0418 | 1.06 (inactive) | -1.16 (inactive) | 0.612 (inactive) | -0.116 (inactive) | 2.01 (inactive) | 0.675 (inactive) | 0.297 (inactive) | -1.36 | -0.0117 |
| Cc1ccc(S[C@]2(C(=O)NCCN3CCOCC3)CC(=O)N(Cc3ccccc3C(F)(F)F)[C@@H]2c2ccc(CO)cc2I)cc1 | -0.209 | -0.292 | -0.695 | -2.85 | -2.15 | -0.178 | -1.03 (inactive) | -0.793 | -2.36 | 0.683 (inactive) | 0.628 | -3.34 (inactive) | -2.71 (inactive) | -0.323 (inactive) | 0.875 (inactive) | -1.57 (inactive) | 0.142 (inactive) | 0.0559 (inactive) | -2.22 | -0.17 |
| C[C@H]1C2=C3C(CC[C@H]4C(OCc5ccc(F)cc5C(F)(F)F)OC[C@](C)([C@@H]34)N(C(=O)OC(C)(C)C)C2)C2COC(=O)OCC21 (stereo not given in full) | -1.17 | 0.338 | -0.659 | -2.6 | -3.96 | -0.255 | -1.06 (inactive) | -0.325 | -0.183 | 0.117 (inactive) | -1.33 | -0.0764 (inactive) | -1.43 (inactive) | -0.047 (inactive) | 0.371 (inactive) | 0.235 (inactive) | -0.698 (inactive) | -0.398 (inactive) | -1.18 | 0.572 |
